Laboratory results reported in PubChem BioAssay (NCATS).
Records with an inconclusive call do not appear. Some of the results follow. Active and inactive are the calls of the source. The call rests on the fitted dose curve; in most records, active means well fitted curve in the direction sought with a large enough effect; inconclusive means small, poorly fitted or top-dose-only effect, or another doubt; inactive means no such curve, though single readings can be large; an effect the other way counts as inactive or inconclusive.

What was measured:
[1] = MultiTox-Fluor Cytotoxicity Assay - LYMP1-001 - Live Cells (AID 947)
[2] = target: Lethal(3)malignant brain tumor-like protein 1 (Homo sapiens) (UniProt Q9Y468); assay: qHTS Assay for the Inhibitors of L3MBTL1: Hit Validation (AID 540279); details: L3MBTL1 methyl-lysine binding inhibition, biochemical qHTS; further: potency means the concentration at half of the fitted maximal effect; nearly all actives have a fitted effect of over 70% in size
Excerpt: The histone code is comprised of many post-translational modifications that occur mainly in histone tail peptides. The identity and location of these marks are read by a variety of histone binding proteins that are emerging as important regulators of cellular differentiation and development and are increasingly being implicated in numerous disease states. Small molecule probes that disrupt the interaction between histone binding proteins and chromatin would enable a systematic chemical biology study of proteins that read the histone code and could potentially reveal new targets for drug discovery. However, no such small molecules are known. This dearth of quality molecular probes can largely be attributed to the novelty of the target class and the lack of screening assays. This proposal details the development of the first high-throughput screening assay for the discovery of inhibitors of methyl-lysine binding proteins and how it can be used to initiate a full-scale discovery effort for antagonists of histone binding proteins. […]
To each well, 2 uL of L3MBTL1 protein (final 50 nM) and 1 uL biotinylated histone peptide monomethylated at Lys9 [b-AHA-H3(1-15)K9me1] […] Microplates were then be read on an EnVision multilabel plate reader using the 1,536 plate HTS AlphaScreen aperture (excitation time 80 ms, measurement time 240 ms).

[3] = target: DNA polymerase kappa (Homo sapiens) (UniProt Q9UBT6); assay: qHTS for Inhibitors of Polymerase Kappa: Confirmatory Assay for Cherry-picked Compounds (AID 720501); details: purified Pol-kappa, fluorescent strand-displacement substrate; further: potency means the concentration at half of the fitted maximal effect
Method in brief: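 Strand-displacement fluorescence read-out: TAMRA reporter released from a BHQ-2-quenched template, measured at 525/598 nm over a 10 min kinetic window. Substrate was 50 nM final; enzyme was 10 nM Pol-kappa, preincubated 15 min at room temperature with compound.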

[4] = target: DNA polymerase eta (Homo sapiens) (UniProt Q9Y253); assay: qHTS for Inhibitors of Polymerase Eta: Confirmatory Assay for Cherry-picked Compounds (AID 720502); details: Pol eta primer extension, TAMRA/BHQ fluorescence, 10 min; further: potency means the concentration at half of the fitted maximal effect
Method in brief: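 Quenched-fluorescence replication assay: 10 nM Pol eta, 50 nM substrate final, 15 min compound preincubation at room temperature, 10 min kinetic reaction read at 525/598 nm.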

DNA polymerase kappa (Homo sapiens), sequence (Q9UBT6 whole entry, looked up): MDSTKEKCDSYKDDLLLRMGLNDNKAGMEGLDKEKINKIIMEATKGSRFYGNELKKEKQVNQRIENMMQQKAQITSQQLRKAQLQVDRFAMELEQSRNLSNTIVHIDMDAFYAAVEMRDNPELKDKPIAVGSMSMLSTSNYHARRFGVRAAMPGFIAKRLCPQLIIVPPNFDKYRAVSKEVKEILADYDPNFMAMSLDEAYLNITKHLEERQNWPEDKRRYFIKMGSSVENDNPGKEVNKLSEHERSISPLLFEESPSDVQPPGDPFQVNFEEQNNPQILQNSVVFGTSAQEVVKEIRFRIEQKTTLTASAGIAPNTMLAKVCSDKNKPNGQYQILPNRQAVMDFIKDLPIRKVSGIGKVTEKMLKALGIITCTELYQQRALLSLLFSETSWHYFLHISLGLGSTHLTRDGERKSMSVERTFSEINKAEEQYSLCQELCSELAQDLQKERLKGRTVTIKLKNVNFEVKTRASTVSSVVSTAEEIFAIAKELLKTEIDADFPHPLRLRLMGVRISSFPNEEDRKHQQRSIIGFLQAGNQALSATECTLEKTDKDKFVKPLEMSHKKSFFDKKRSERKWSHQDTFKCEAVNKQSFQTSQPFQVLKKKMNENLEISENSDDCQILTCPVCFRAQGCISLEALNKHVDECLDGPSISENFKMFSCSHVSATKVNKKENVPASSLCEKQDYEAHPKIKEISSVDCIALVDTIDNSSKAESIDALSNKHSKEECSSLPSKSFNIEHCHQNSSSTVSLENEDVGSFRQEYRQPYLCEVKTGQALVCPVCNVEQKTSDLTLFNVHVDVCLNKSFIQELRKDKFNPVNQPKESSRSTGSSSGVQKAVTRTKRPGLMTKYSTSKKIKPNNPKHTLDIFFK
Lethal(3)malignant brain tumor-like protein 1 (Homo sapiens), sequence (Q9Y468 whole entry, looked up): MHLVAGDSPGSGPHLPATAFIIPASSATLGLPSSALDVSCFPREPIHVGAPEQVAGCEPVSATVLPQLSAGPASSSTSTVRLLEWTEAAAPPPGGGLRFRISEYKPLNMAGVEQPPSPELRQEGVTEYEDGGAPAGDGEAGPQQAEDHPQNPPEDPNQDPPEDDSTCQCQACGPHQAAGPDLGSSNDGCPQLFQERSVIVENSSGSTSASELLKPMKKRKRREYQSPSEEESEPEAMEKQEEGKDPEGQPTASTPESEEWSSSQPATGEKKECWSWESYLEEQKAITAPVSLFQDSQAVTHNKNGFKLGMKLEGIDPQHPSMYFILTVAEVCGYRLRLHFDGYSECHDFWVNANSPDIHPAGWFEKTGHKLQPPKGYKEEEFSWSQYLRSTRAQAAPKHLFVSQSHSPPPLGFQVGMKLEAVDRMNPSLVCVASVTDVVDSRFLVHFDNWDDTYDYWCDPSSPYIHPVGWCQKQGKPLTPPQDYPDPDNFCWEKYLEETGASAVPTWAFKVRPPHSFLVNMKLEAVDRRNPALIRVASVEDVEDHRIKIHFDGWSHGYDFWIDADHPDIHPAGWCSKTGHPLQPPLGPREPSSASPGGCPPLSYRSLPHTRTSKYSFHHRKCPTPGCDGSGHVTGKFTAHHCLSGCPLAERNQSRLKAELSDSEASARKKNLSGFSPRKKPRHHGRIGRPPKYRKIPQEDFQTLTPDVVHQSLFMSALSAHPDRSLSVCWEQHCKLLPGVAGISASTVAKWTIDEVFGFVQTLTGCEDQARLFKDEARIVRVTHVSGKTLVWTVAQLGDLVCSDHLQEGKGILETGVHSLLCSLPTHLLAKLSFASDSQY
DNA polymerase eta (Homo sapiens), sequence (Q9Y253 whole entry, looked up): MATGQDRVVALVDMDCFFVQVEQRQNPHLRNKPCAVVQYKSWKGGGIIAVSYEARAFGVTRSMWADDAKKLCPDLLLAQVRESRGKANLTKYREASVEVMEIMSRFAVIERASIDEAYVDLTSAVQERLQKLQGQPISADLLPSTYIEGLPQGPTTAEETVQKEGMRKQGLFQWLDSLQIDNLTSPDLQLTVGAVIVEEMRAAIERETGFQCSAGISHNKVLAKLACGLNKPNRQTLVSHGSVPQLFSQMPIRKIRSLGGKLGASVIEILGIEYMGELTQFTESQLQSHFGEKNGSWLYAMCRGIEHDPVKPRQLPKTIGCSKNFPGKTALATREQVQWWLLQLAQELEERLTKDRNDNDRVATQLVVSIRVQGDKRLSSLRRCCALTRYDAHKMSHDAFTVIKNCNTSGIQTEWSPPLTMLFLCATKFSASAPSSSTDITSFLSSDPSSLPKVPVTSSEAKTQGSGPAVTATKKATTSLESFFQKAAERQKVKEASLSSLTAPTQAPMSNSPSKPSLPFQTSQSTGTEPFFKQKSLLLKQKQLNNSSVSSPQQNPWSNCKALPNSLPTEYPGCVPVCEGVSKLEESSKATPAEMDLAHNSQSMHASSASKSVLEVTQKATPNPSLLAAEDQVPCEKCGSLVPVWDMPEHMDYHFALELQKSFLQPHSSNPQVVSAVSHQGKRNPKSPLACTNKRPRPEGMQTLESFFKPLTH

Structure (SMILES)	Potency [1]	Potency [2]	Potency [3]	Potency [4]
CN1[C@H]2CC(OC(=O)[C@H](CO)c3ccccc3)C[C@H]1[C@H]1O[C@H]12 (some centres undefined)	inactive			
Cc1cc(/C=C2/C(=O)NC(=O)N(Cc3ccco3)C2=O)c(C)n1-c1ccc(C(=O)O)cc1		9.47 µM (active)	18.9 µM (active)	60.1 µM (active)
